KB-V1 MDR tox – KB-V1 MDR subline cytotoxicity; KB-V1 MDR cells viability, CellTiter-Glo, 72 h; Potency, µM (series often up to 46.1 µM), actives largely listed as cytotoxic; 400,000 tested, 3.4% active; AID 1347076; also: % is scaled to controls: 0 for no effect and ±100 for the full control effect; nearly all actives have a fitted effect of over 60% in size
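Cytotoxicity toward P-gp-expressing KB-V1 cells was determined as loss of CellTiter-Glo luminescence after 72 h at 37 degrees C. Compounds were tested in quantitative HTS format across a concentration range, with curves fitted to normalized data.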
SW480 rerep – inducers of DNA re-replication in SW480 colon cancer cells; Potency, µM (titrated, usually from 46.1 µM), for inactives: at the highest dose re-replication activation, usual class: activators; SW480 DNA re-replication, Hoechst DNA content imaging, 48 h; 340,000 tested, 1.8% active; AID 624297; also: % of control where 0% means no effect; nearly all actives have a fitted effect of over 55% in size
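DNA re-replication was detected as more nuclei of elevated Hoechst intensity after 48 hr exposure to compound (23 nL pinned per well of 250 cells).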
KB-3-1 cytotox – kills parental KB-3-1 adenocarcinoma cells | KB-3-1 viability, CellTiter-Glo ATP luminescence, 72 h | Potency, µM (top dose mostly 46.1 µM), actives largely listed as cytotoxic | 400,000 tested, 1.4% active | AID 1347075; also: % is scaled to controls: 0 for no effect and ±100 for the full control effect; nearly all actives have a fitted effect of over 60% in size
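Multi-concentration cytotoxicity screen in KB-3-1 cells grown in DMEM lacking phenol red with 10% FBS. After 72 h at 37 °C with compound, ATP-dependent luminescence was recorded.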
RGS4 inhibitor – blocks human RGS4-accelerated GTP hydrolysis | P49798 | Transcreener GDP fluorescence polarization, RGS4-accelerated GTP hydrolysis | Potency, µM (titrated, usually from 114 µM), inactives show top-dose activity change, negative = inhibition, actives largely listed as inhibitors | 390,000 tested, 0.039% active; also: % is scaled to controls: 0 for no effect and ±100 for the full control effect; nearly all actives have a fitted effect of over 75% in size
Target sequence (P49798 whole entry, looked up): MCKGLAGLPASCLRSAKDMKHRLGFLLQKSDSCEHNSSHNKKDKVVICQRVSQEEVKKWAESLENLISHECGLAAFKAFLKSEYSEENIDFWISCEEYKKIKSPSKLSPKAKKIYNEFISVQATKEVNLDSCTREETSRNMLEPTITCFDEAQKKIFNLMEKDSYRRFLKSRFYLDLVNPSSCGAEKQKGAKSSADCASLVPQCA
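MLSMR compounds (23 nl, pin-transferred) preincubated 10 min at room temperature with a 500nM (2x) first reagent, then RGS4 at 900nM (2x) plus Transcreener GDP mix added; fluorescence polarization (620/688 nm) read before and after 90 min at 30 °C.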
MCF10A rereplic – DNA re-replication induction in MCF 10a cells. Potency, µM (doses to about 46.1 µM), inactives show top-dose activity, positive = re-replication, actives largely listed as activators. MCF 10A DNA re-replication, Hoechst nuclear intensity, 48 h. AID 624296. 350,000 tested, 2.9% active; also: % of control where 0% means no effect; nearly all actives have a fitted effect of over 50% in size
TSG101-PTAP inh – blocks PTAP/TSG101 interaction to inhibit HIV-1 budding; Fluorescence polarization, FITC-PTAP peptide / Tsg101 binding; 340,000 tested, under 10 active; Potency, µM (titrated, usually from 115 µM), inactives show at the top dose activity change, negative = inhibition, most hits filed as inhibitors; active = well fitted inhibition curve with a large enough effect in the main read-out, with a control signal flat, not every such curve was filed as active; inconclusive = small, poorly fitted or top-dose-only effect, or effect the other way, or a change in a side signal; inactive = no such curve, though single readings can be large or run the other way; also: % of control where 0% means no effect
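Fluorescence anisotropy tracks displacement of a FITC-tagged PTAP peptide (50 nM) from the Tsg101 binding domain (10 uM), following a 20 min room-temperature incubation at pH 7.5.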
Numbers without * were called inactive; i = inactive; ? = inconclusive; / = no result shown. Sampled rows, rich in hits. Any-hit rate of the full collection: about 6.6%. Unless noted, calls follow the shape of the dose curve; as a rule, active = well fitted curve in the direction sought with a large enough effect; inconclusive = small, poorly fitted or top-dose-only effect, or another doubt; inactive = no such curve, though single readings can be large; an effect the other way counts as inactive or inconclusive. Potency is read from the fitted curve at half-maximal effect.

SMILES | KB-V1 MDR tox | SW480 rerep | KB-3-1 cytotox | RGS4 inhibitor | MCF10A rereplic | TSG101-PTAP inh
COc1cc(CCC(=O)Nc2ncc(C)s2)cc(OC)c1OC | i | -13.4% | i | -0.8% | -5.0% | 1.3%
Cc1cccc(/C=C\c2nc3ccccc3c(=O)[nH]2)c1 | ? | 20.6µM* | 14.6µM* | -13.2% | 5.8µM* | -1.0%
CC1CCN(S(=O)(=O)c2cn(CC(=O)Nc3ccc(F)c(Cl)c3)c(=O)c3ccccc23)CC1 | i | / | ? | -2.1% | / | /
CCS(=O)(=O)N1Cc2ccccc2CC1C(=O)Nc1nc2c(C)cccc2s1 (centres undefined) | 2.91µM* | 6.9% | i | -13.7% | -32.3% | -2.6%
O=C(N/N=C/c1ccccc1)C(=O)N/N=C/c1ccccc1 | i | -4.9% | i | -14.7% | 1.4% | 0.7%
CC(C)Oc1cccc(C(=O)C2CCCN(C(=O)c3cc(C(F)(F)F)[nH]n3)C2)c1 (centres undefined) | 20.6µM* | -9.2% | ? | 2.7% | 7.4% | -1.5%
COCCOC(=O)c1c(C)oc2c1cc(NS(=O)(=O)c1ccc(Cl)c(C)c1)c1ccccc12 | i | / | i | -5.8% | / | /
CCN(CC)C(=O)c1csc(Nc2ccc(C)cc2)n1 | 14.6µM* | -8.3% | i | 12.9% | -0.1% | -2.2%
Cc1cccc(NC(=O)CCSc2nnc(Cc3ccccc3)o2)c1 | 14.6µM* | -0.4% | i | -8.8% | 0.6% | 0.2%
c1ccc(-c2nc(SCC3CCCCO3)n[nH]2)cc1 (centres undefined) | i | / | ? | / | / | /
O=c1cc(-c2ccc(O)cc2)oc2ccc3ccccc3c12 | ? | 19.7% | ? | -23.9% | 18.4µM* | 3.7%
CC(C)NC(=O)N1CCN(S(=O)(=O)c2ccc3c(ccn3C)c2)CC1 | i | / | i | 4.4% | / | /
COc1cccc(/C=N/NC(=O)C(=O)N/N=C/c2cccc(OC)c2O)c1O | i | 6.51µM* | ? | -1.7% | 3.2% | 0.0%
COc1ccc(C(=O)/C=C/c2cc(OC)c(O)c(OC)c2)c(F)c1 | ? | 27.1% | ? | -37.3% | ? | -5.6%
COc1ccc(Nc2ncnc3scc(-c4ccc(F)cc4)c23)cc1 | ? | / | i | 12.7% | / | /
Cc1c(C(=O)N2CCN(C/C=C/c3ccccc3)CC2)oc2c(F)cccc12 | 16.4µM* | -4.4% | i | -3.1% | 11.2% | 0.5%
CCOC(=O)c1ccccc1NC(=O)Cn1c(=O)n(CCCC(=O)NCc2ccc3c(c2)OCO3)c(=O)c2ccccc21 | i | / | i | -1.2% | / | /
O=C(CSc1oc(-c2ccccc2)nc1S(=O)(=O)c1ccc(Cl)cc1)NC1CCCCC1 | i | / | i | -12.8% | / | /
COc1ccc(/C=C(/C(=O)c2cccs2)N2C=CC=CC2=C(C#N)C#N)cc1 | i | ? | i | ? | ? | -8.1%
CCc1cccc(NC(=O)c2cc3c(=O)n(Cc4ccc(OC)cc4)ccc3nc2C)c1 | i | / | i | -13.3% | / | /
N#C/C(=C/c1ccc(-c2ccc(Br)cc2)o1)C(=O)NC1CCCCC1 | i | ? | i | -24.5% | 18.4µM* | -0.7%
CN(C)c1ccc(-c2ccnc3c2CC(C)(C(=O)Nc2ccc(Cl)c(C(F)(F)F)c2)O3)cc1 (centres undefined) | ? | / | 16.4µM* | / | / | /
CCCCCCc1cc2cc(C(=O)Nc3ccccc3)c(=O)oc2cc1O | 2.31µM* | 2.06µM* | i | -8.0% | ? | -0.7%
COc1ccc(CC(=O)OCC(=O)N2N=C(c3ccccc3)CC2c2ccc(OC)cc2)cc1 (centres undefined) | 20.6µM* | 23.8% | i | -14.9% | ? | -1.8%
